Consider 60 molecules from PubChem BioAssay AID1430 (University of Pittsburgh Molecular Library Screening Center, 2008).

The campaign covered roughly 220,000 compounds. About 240 (0.11%) were called active. Many of the other results were omitted from the sample, so actives are more common in it than they were. Values without a mark were called inactive.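 Rule for the calls: active = inhibition of 50% or more in the single-dose primary screen; inactive = inhibition below 50%.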

In this experiment the test system is hexokinase 1 [Trypanosoma brucei]. Kind of experiment: Trypanosoma brucei hexokinase 1 inhibitors, primary screen, biochemical, G6PDH-coupled NADH absorbance, MLSCN library (AID 1430). The settings on record: recombinant TbHK1, G6PDH-coupled NADH A340; at 10 µM; stronger effect = higher value.
One may read the inhibition as the drop in the measured response relative to a control, in per cent. Consider `Brc1ccc(-c2noc(-c3ccccc3)n2)o1`, for which the inhibition is -6.63%.

For `CC12C(=O)N(c3ccccc3)C(=O)C1C(c1ccccc1)N1CCCN12` (stereo not given), the inhibition is -4.21%.

As to `Cc1cc(C)c2nc(SCC(=O)N(C)C3CCS(=O)(=O)C3)cc(C)c2c1` (stereo not given), the inhibition is -5.97%.

For the molecule `Cc1ccc(SC(=O)COc2ccc(C)c(C)c2)cc1`, the inhibition was 7.35%.

With `Cc1ccc(Nc2nc(CSc3nnc(-c4ccncc4)n3-c3ccccc3C)cs2)cc1`, the inhibition is -6.74%.

Consider `Cc1ccc(-c2csc(NC(=O)c3cnccn3)n2)cc1C`, for which the inhibition was -12.7%.

For the molecule `COc1cccc(/C=N/Nc2cc(C)nc(-c3ccccc3O)n2)c1O`, the inhibition is -40%.

As for `CC/C(=N\NC(=S)NC(C)C)c1ccc(OC(F)F)cc1`, the inhibition is 10.1%.

Regarding `CCOC(=O)c1ccc(NNC(C)=O)c([N+](=O)[O-])c1`, the inhibition was -2.98%.

As for `CC(=O)Nc1ccc(NC(=O)C(C)OC(=O)c2ccccc2C(=O)c2ccc(Cl)c([N+](=O)[O-])c2)cc1` (stereo not given), the inhibition was -6.27%.

For `COc1ccc(/C=N/NS(=O)(=O)c2ccc(NC(C)=O)cc2)cc1`, the inhibition is -17.4%.

Regarding `COC(=O)C1CCN(C(=O)c2cc(=O)[nH]c3ccccc23)CC1`, the inhibition is -8.77%.

Take `O=C1C(=O)N(c2ccccc2)c2ccccc21`: the inhibition was -11.4%.

Consider `O=C(Nc1cccc2c1N(C(=O)c1ccco1)CCC2)c1ccco1`, for which the inhibition is -6.72%.

As to `Cc1cc2nc(SCCN3CCOCC3)[nH]c2cc1C`, the inhibition was 2.94%.

As to `Cc1cccc(OC(=O)c2sc3ncn(C)c(=O)c3c2C)c1`, the inhibition is 2%.

With `Cc1nc2nc[nH]n2c(=O)c1C/C=C/c1ccccc1`, the inhibition was -2.13%.

As to `CC(C)(C)NC(=O)NCc1ccco1`, the inhibition is 3.59%.

As for `Cc1ccc(-n2nc(N)c3c(=O)oc(N(C)C)nc32)cc1`, the inhibition is 0.228%.

For the molecule `C[n+]1ccccc1C1CCCC/C1=N\Nc1ccc([N+](=O)[O-])cc1[N+](=O)[O-]` (stereo not given), the inhibition was -18.3%.

With `O=C1NC(c2cccc(Cl)c2)Nc2ccccc21` (stereo not given), the inhibition is -2.98%.

As for `CCOc1ccccc1C(=O)NC1CC2CCCC(C1)N2Cc1ccccc1` (stereo not given), the inhibition is 3.91%.

As for `Cc1ccc(CSc2nc3[nH]ncc3c(=O)[nH]2)cc1`, the inhibition was -4.89%.

On to `COc1ccc(OCC(O)CNC(=O)Nc2ccc(Cl)cc2)cc1` (stereo not given), for which the inhibition was 2.73%.

Take `COc1cc(Cl)c(C)cc1NC(=O)[C@@H]1CCCN1C(=O)c1cccs1`: the inhibition was -2.99%.

As for `Cc1ccc(NC(=O)Cn2c(=O)n(CCC(=O)NC3CCN(Cc4ccccc4)CC3)c(=O)c3ccccc32)cc1`, the inhibition is 1.82%.

For the molecule `COc1ccc(C(=O)NC2(C(F)(F)F)NC(=O)N(CCCc3ccccc3)C2=O)c(OC)c1OC` (stereo not given), the inhibition was -4.23%.

On to `CC1Cc2ccccc2N1C1=CC(=O)CC(C)(C)C1` (stereo not given), for which the inhibition was -58.2%.

As for `N#Cc1c(N)nc2c(c1N)CC(C(F)(F)F)O2` (stereo not given), the inhibition was 4.59%.

Consider `O=S(=O)(Nc1ccc2cn[nH]c2c1)c1ccccc1`, for which the inhibition is -2.67%.

In the case of `Cc1ccccc1C(=O)NNC(=O)CN1C(=O)c2ccccc2C1=O`, the inhibition was 0.726%.

For `COc1cc(NC(=O)COC(=O)c2cnc(C)cn2)c(C)cc1[N+](=O)[O-]`, the inhibition is -6.37%.

For the molecule `Cc1cccc(-n2c(Cc3cc(=O)[nH]c(=O)[nH]3)nnc2SC(C)C)c1`, the inhibition was -4.19%.

Regarding `COC(=O)c1c(NC(=O)COC(=O)[C@@H](NS(=O)(=O)c2ccccc2)C(C)C)sc2c1CCC2`, the inhibition was -13.7%.

On to `CCC(CC)C(=O)N1CCN(c2cccc(C)c2C)CC1`, for which the inhibition was -4.04%.

Consider `COc1ccc(OC)c(NC(=O)N[C@H](Cc2ccccc2)C(=O)NN)c1`, for which the inhibition is -2.36%.

With `COc1cccc(CC2(CO)CCCN(Cc3nc(-c4cccs4)oc3C)C2)c1` (stereo not given), the inhibition was 6.9%.

For `O=C(COC(=O)[C@H](Cc1ccccc1)NC(=O)c1cccs1)Nc1cc(F)ccc1F`, the inhibition is 6.99%.

As to `O=C(NC(=S)Nc1cc(C(F)(F)F)ccc1N1CCOCC1)c1ccc(-c2cccc(Cl)c2)o1`, the inhibition is -33.5%.

Regarding `Nc1nnc(SCC(=O)NC2CCCc3ccccc32)s1` (stereo not given), the inhibition was -14.9%.

Take `O=C1/C(=C\Nc2ccccc2)CCN1c1ncccn1`: the inhibition was -65.9%.

As for `CSc1nnnn1-c1c(C)cc(C)cc1C`, the inhibition is -0.934%.

Turning to `COC(=O)NNC(=O)C1CCC(C)CC1` (stereo not given), the inhibition is -0.712%.

Consider `Cn1cc(/C=C/C(=O)N2CCCC(C(=O)c3ccc(C(F)(F)F)cc3)C2)cn1` (stereo not given), for which the inhibition was -9.79%.

On to `CCOC(=O)C1CCN(C(=O)C2(NC(=O)Nc3cccc(F)c3)CCCCC2)CC1`, for which the inhibition is -1.28%.

Regarding `C=CCN1C=C2C(=O)C(C)(OC(=O)CCc3ccccc3)C(=O)C=C2C=C1c1ccc(C#N)cc1` (stereo not given), the inhibition is -9.51%.

Take `CCOC(=O)c1cccnc1NC(=O)c1ccncc1`: the inhibition is -3.95%.

For the molecule `CCOC(=O)CSC1=N/C(=C/c2ccc(-n3cncn3)cc2)C(=O)N1C(C)=O`, the inhibition is -7.02%.

Consider `CN(C)c1ccc(C=C2C(=O)OC3(CCCC3)OC2=O)cc1`, for which the inhibition was -24.4%.

As for `CC1(C)OC(=O)C(=CNC(CO)C(=O)O)C(=O)O1` (stereo not given), the inhibition is 2.5%.

For `CC(=O)Nc1ccc(Nc2c([N+](=O)[O-])cc(S(C)(=O)=O)cc2[N+](=O)[O-])cc1`, the inhibition was -2.68%.

`O=[N+]([O-])c1cc(S(=O)(=O)N2CCCC2)ccc1NN=C1CCCC1`: the inhibition was 36.1%.

Turning to `CC1CCN(S(=O)(=O)c2ccc(S(=O)(=O)NCc3cccnc3)cc2)CC1`, the inhibition was 0.223%.

For the molecule `Cc1ccc(CNC(=O)COc2ccc(S(=O)(=O)NC(C)C)cc2)cc1`, the inhibition was -6.99%.

In the case of `COc1ccc(C(=O)NNc2cc(C)nc(NNC(=O)c3ccc(OC)cc3)n2)cc1`, the inhibition was -5.16%.

Regarding `NC(=O)c1ccccc1N=Cc1ccc2ccccc2c1`, the inhibition was 27.1%.

Regarding `COCCCNc1nc2c(-c3cccc(C(F)(F)F)c3)nnn2c2ccccc12`, the inhibition is -3.92%.

For the molecule `O=C(OCC(=O)N1CCOCC1)c1ccc(N2CCOCC2)c([N+](=O)[O-])c1`, the inhibition was -6.48%.

On to `COc1cccc(/C=N/Nc2ncc(C(F)(F)F)cc2Cl)c1O`, for which the inhibition was 73.5% (active).

For the molecule `Cc1cc(C(=O)N/N=C/c2cc([N+](=O)[O-])cc(C)c2O)n[nH]1`, the inhibition was 1.39%.
